# Source: PubChem BioAssay (NCI)
# This is part of a sample that, as a whole, favours compounds with a hit. Of some 79,000 tested, about 15% had one in any assay. Values without a mark were called inactive. Active and inactive are the calls of the source. No stated cut-off is given here; in the data, active means growth inhibition above about 70%; inactive means the rest.
# How the values were obtained:
# [1] = NCI Yeast Anticancer Drug Screen. Data for the rad50 strain (AID 155);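 further: 0% = growth of vehicle-only cultures of the same strain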; conditions: S. cerevisiae rad50 strain growth inhibition, stronger effect = higher value
# Outline: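 Genetically altered yeast (DNA repair pathway); compound treatment; growth inhibition vs vehicle ctrl.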
# [2] = NCI Yeast Anticancer Drug Screen. Data for the mec2-1 strain (AID 157); conditions: S. cerevisiae mec2-1 strain, stronger effect = higher value
# Outline: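 Compounds were applied to mec2-1 yeast cells. Their growth was then compared with that of vehicle-treated cultures to give growth inhibition.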
# [3] = NCI Yeast Anticancer Drug Screen. Data for the sgs1 mgt1 strain (AID 161);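 further: 0% = growth of cultures given vehicle only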; conditions: S. cerevisiae sgs1 mgt1 strain, stronger effect = higher value
# Outline: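 This yeast growth screen uses a strain with defined DNA-repair lesions; compound-treated growth is compared with vehicle-treated growth.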
# [4] = NCI Yeast Anticancer Drug Screen. Data for the cln2 rad14 strain (AID 165);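 further: 0% = growth equal to vehicle treated cultures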; conditions: S. cerevisiae cln2 rad14 strain, stronger effect = higher value
# Outline: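 Strain: cln2 rad14 yeast, altered in cell cycle control and DNA damage repair. Read-out: growth inhibition vs vehicle.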
# [5] = NCI Yeast Anticancer Drug Screen. Data for the bub3 strain (AID 167); conditions: S. cerevisiae bub3 mutant strain, stronger effect = higher value
# Outline: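 Yeast carrying a defined mutation is treated with each compound, and growth is compared with that of vehicle-exposed cells to give inhibition.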
# [6] = NCI Yeast Anticancer Drug Screen. Data for the mlh1 rad18 strain (AID 175); conditions: S. cerevisiae mlh1 rad18 strain growth inhibition, stronger effect = higher value
# Outline: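 A repair-deficient yeast strain is exposed to test compound, and growth is scored relative to vehicle-treated controls.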
# [7] = at 5.0 µM (retest, dose inferred, filed as 0.5)
# [8] = at 50.0 µM (retest, dose inferred, filed as 5.0)
Structure (SMILES),"growth inhibition [1, 7]","growth inhibition [1, 8]",growth inhibition ([1]; at 50.0 µM),"growth inhibition [2, 7] [%]","growth inhibition [2, 8]",growth inhibition ([2]; at 50.0 µM),"growth inhibition [3, 7] [%]","growth inhibition [3, 8]",growth inhibition ([3]; at 50.0 µM),"growth inhibition [4, 7] [%]","growth inhibition [4, 8]",growth inhibition ([4]; at 50.0 µM),"growth inhibition [5, 7] [%]","growth inhibition [5, 8]",growth inhibition ([5]; at 50.0 µM),"growth inhibition [6, 7] [%]","growth inhibition [6, 8]",growth inhibition ([6]; at 50.0 µM)
COC(=O)CCC(NC(=S)N/N=C(\C)c1cnc2ccccc2n1)C(=O)OC (configuration not stated),12%,12%,34.1%,1,1%,16.2%,-5,-5%,67.1%,10,10%,11.1%,12,12%,26.8%,15,15%,31.4%
C=C(CS(=O)(=O)c1ccccc1)[P+](c1ccccc1)(c1ccccc1)c1ccccc1,0%,95% (active),29.2%,-6,92% (active),37.5%,-6,95% (active),34.4%,-1,81% (active),28.5%,-3,88% (active),2.15%,-2,92% (active),67.5%
Nc1nc(Cl)cc(NCC2(CO)CC(CCCc3ccccc3)C2)n1 (configuration not stated),25%,26%,-8.3%,10,7%,-6.6%,6,12%,-26.5%,13,12%,-1.55%,15,17%,-8.75%,23,22%,-48.1%
O=C1/C(=C/c2ccc(Cl)cc2)CCC/C1=C\c1ccc(O)c(CN2CCCCC2)c1,31%,52%,2.4%,2,17%,1.75%,7,20%,69%,7,24%,51.9%,-48,17%,72.3% (active),16,20%,90.6% (active)
c1ccc(-n2ncc3ccc4cccn4c32)cc1,-4%,-2%,63.9%,3,9%,38.1%,-15,40%,55%,-13,25%,13.1%,17,16%,91.3% (active),12,40%,47.7%
S=c1[nH]c2ccc(Br)cc2c(=S)n1-c1ccccc1,-1%,19%,90.5% (active),1,5%,91.2% (active),0,24%,89.5% (active),-1,4%,88% (active),-9,14%,89.4% (active),-29,5%,87.7% (active)
O=C(CCCCCCCCCCc1ccccc1)c1c(O)cccc1O,37%,96% (active),82.7% (active),29,97% (active),89% (active),45,97% (active),87.2% (active),24,95% (active),83.3% (active),41,97% (active),85.4% (active),39,95% (active),79.3% (active)
Cc1ccc(S(=O)(=O)CC(=O)CC(=O)C(=O)Nc2cc(C)ccc2C)cc1,-1%,4%,34.2%,-2,-8%,9.95%,-2,0%,17.9%,-3,-1%,1.85%,-2,-2%,-0.55%,-2,-2%,12.6%
Cc1ccc(NCCN(C)C)c2c(=O)c3c(O)cccc3sc12,95% (active),99% (active),67.3%,13,100% (active),54.3%,30,98% (active),60.7%,11,99% (active),58.7%,9,99% (active),49.5%,29,99% (active),55.8%
